Screens deposited in PubChem BioAssay by National Center for Advancing Translational Sciences (NCATS).
Sampled rows, rich in hits. Any-hit rate of the full collection: about 7.8%.
HCV inh = inhibitors of hepatitis C virus infection | Huh7.5.1 HCVcc-Cre infection, luciferase reporter, 44 h | Potency, µM (top dose mostly 41.8 µM), for inactives: top-dose activity change, negative = inhibition, most hits filed as inhibitors | 340,000 tested, 3.4% active; active = well fitted inhibition curve with a large enough effect; inconclusive = small, poorly fitted or top-dose-only effect, or another doubt; inactive = no such curve, though single readings can be large or run the other way; also: potency is read from the fitted curve at half-maximal effect
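Antiviral activity was scored by luciferase reporter output from cells infected with HCVcc-Cre (~0.5 moi) in presence of compound, 44 h infection period, cells seeded 1,000/well 4 h prior.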
Lassa entry inh = inhibitors of Lassa virus binding or cell entry; Lassa virus pseudotype entry inhibition, cell reporter; Potency, µM (titrated, usually from 37.9 µM), for the others: at the top dose activity change, negative = inhibition, hits mostly inhibitors; 300,000 tested, 1.2% active; AID 540256; calls by dose curve; tested in HEK293 cells; also: potency is read from the fitted curve at half-maximal effect; nearly all actives have a fitted effect of over 50% in size
MARV entry inh = Marburg virus entry inhibition. Marburg virus pseudotyped entry inhibition, cell reporter. Potency, µM (doses to about 37.8 µM), without a hit: at the highest dose activity change, negative = inhibition, actives largely listed as inhibitors. 300,000 tested, 1.8% active; calls by dose curve; tested in HEK293 cells; also: potency is read from the fitted curve at half-maximal effect
HCMV antiviral = inhibitors of human cytomegalovirus. HFF cells, HCMV-luciferase reporter, 72 h; hits give low values. activity change, negative = inhibition, % at 57.5 µM. 410,000 tested, 4.5% active. AID 1259415; in the data active = activity change below about -60%; inconclusive = no clear call, values can overlap the other calls; inactive = above about -39%
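Luciferase read-out from HCMV-luciferase-infected HFFs (MOI 1 PFU/cell) 72 h post infection at 37C; compounds added after 16 h cell attachment; activity normalized between buffer-only basal and Salinomycin (10uM) inhibitor controls.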
VACV mCherry inh = vaccinia inhibition (mCherry reporter). 310,000 tested, 0.63% active. Potency, µM (highest dose often 36.5 µM), for the others: at the highest dose activity change, negative = inhibition, actives largely listed as inhibitors. Vaccinia virus mCherry reporter infection, fluorescence; calls by dose curve; tested in A549 cells; also: potency is read from the fitted curve at half-maximal effect; nearly all actives have a fitted effect of over 35% in size
VACV Venus inh = vaccinia inhibition (Venus reporter); Vaccinia virus Venus reporter expression, fluorescence; Potency, µM (highest dose often 36.5 µM), for the others: at the highest dose activity change, negative = inhibition, actives largely listed as inhibitors; 330,000 tested, 0.46% active; calls by dose curve; tested in A549 cells; also: potency is read from the fitted curve at half-maximal effect; nearly all actives have a fitted effect of over 30% in size
* marks the source's active call; other numbers are inactive results; i = inactive; ? = inconclusive; . = no result given; ! = a repeat was not active; [ ] = dose if it differs, or a comment. % is scaled to controls: 0 for no effect and ±100 for the full control effect.

SMILES	HCV inh	Lassa entry inh	MARV entry inh	HCMV antiviral	VACV mCherry inh	VACV Venus inh
CCOc1ccc(-n2cc(-c3ccccc3)c3c(N4CCOCC4)ncnc32)cc1	11µM*	?	?	47	-16%	-9%
Cc1ccc(S(=O)(=O)Nc2ccc3ccccc3c2)cc1	-5%	-30%[46.1 µM]	-27%	-19	?	?
Cc1ccccc1CCNC(=O)c1ccc(NC(=O)N2CC(C)Sc3ccccc32)cc1 (stereo not drawn)	.	14%[46.1 µM]	28%[46.1 µM]	56	-10%	-17%
CN(C)CCC(c1ccccc1)c1ccccn1 (stereo not drawn)	5µM*!	13%	?	-9	-14%	-8%
N#C/C(=C\c1cn(Cc2ccccc2)c2ccccc12)C(=O)NCc1ccco1	?	5%	0%	-34	-27%	-36%
CC1CCc2nc(NC(=O)CSc3nc4ccccc4o3)sc2C1 (stereo not drawn)	11µM*	?	-26%	-85*	-7%	?
CCOC(=O)c1c(NC(=O)CC)sc2c1CCN(Cc1ccccc1)C2	11µM*	.	.	-1	?	0%
CCC(C)SCC(=O)Nc1ccc(S(=O)(=O)N2CCOCC2)cc1OC (stereo not drawn)	11µM*	3%	4%[46.1 µM]	-30	-13%	-20%
COc1ccc(S(=O)(=O)Nc2ccc(S(=O)(=O)N3CCCCC3)cc2)cc1C	35µM*	-12%	13%	5	.	.
Cc1nc2ccccc2n1CCc1nc2c3ccccc3nc(SCc3cccc(F)c3)n2n1	.	10%[46.1 µM]	.	3	?	?
COC(=O)C1=C(c2cccc(OCc3ccccc3)c2)C[C@@H]2CC[C@H]1N2C(=O)NCCCc1ccccc1	?	.	.	?	-21%	?
COC(=O)c1ccc(NC(=S)NCCc2ccccc2C)cc1	-15%	-8%	9%	-34	-10%	-12%
Cc1ccc[n+](-c2nc([O-])sc2C=O)c1	-6%	-3%	-11%[46.1 µM]	-22	10%	4%
Nc1ccc(-c2cnc(-c3ccc(N)cc3)nc2)cc1	-26%	?	?	43	.	.
CCOc1ccc(NC(=O)CN2C(=O)c3ccccc3Sc3ccc(C(=O)OC)cc32)cc1	.	2%[46.1 µM]	.	14	6%	13%
O=C(Nc1ccc2oc(-c3ccccc3)nc2c1)c1ccncc1	10µM*	-13%	?	-36	.	-6%
O=C1S/C(=C\c2ccc(N3CCOCC3)o2)C(=O)N1c1ccccc1	32µM*	18%	?	45	10%	46%
COc1ccc2c(c1)[C@@]1(OCCC=C[C@@H]1C)C(=O)N2Cc1ccc(F)cc1	.	?	28%[14.2 µM]	.	.	.
CC(C)c1ccc(NC(=O)C2CCCN(S(=O)(=O)c3cccc4cccnc34)C2)cc1 (stereo not drawn)	.	?	?	-6	-2%	-19%
CCC(C)NC(=O)Cn1c(=O)n(CCCC(=O)NCc2ccc(C)cc2)c(=O)c2ccccc21 (stereo not drawn)	.	9%[46.1 µM]	10%[46.1 µM]	6	3%	0%
CC(C)C(=O)Nc1nc2cc3c(cc2s1)OCO3	?	.	.	-11	?	-4%
Cc1cc(N2CCC(C)CC2)n2ncc(-c3ccccc3)c2n1	?	?	?	-64*	.	-25%
COc1ccnc(Oc2ccc(F)cc2)c1C(=O)N/C=N/OCc1ccc(Cl)cc1Cl	-9%	0%	13µM*	21	-19%	-4%
COc1ccccc1N1CCN(C(=O)CSc2nc3ccccc3nc2N2CCCCC2)CC1	?	.	.	-21	-22%	-26%
CC(C)Oc1cccc(C2CC(=O)Nc3cc4c(cc32)OCO4)c1 (stereo not drawn)	.	?	?	-16	?	-26%
SMILES	HCV inh	Lassa entry inh	MARV entry inh	HCMV antiviral	VACV mCherry inh	VACV Venus inh
Oc1c(CN2CCN(c3ccccc3)CC2)cc(Br)c2cccnc12	?	.	.	-70*	.	.
Cc1cccn2cc(-c3ccc4c(c3)NC(=O)CO4)nc12	-19%	?	0%	3	i	-15%
FC(F)(F)c1cc(-c2cccs2)nc(-n2cc(Br)cn2)n1	11µM*	1%	2%	2	.	.
O=C(COC(=O)c1c2c(nc3ccccc13)/C(=C/c1cccc([N+](=O)[O-])c1)CCC2)NC1CCS(=O)(=O)C1 (stereo not drawn)	3.5µM*	?	?	-35	?	?
CCCCCCCCCCCCCCCC[N+](C)(C)CC	?	.	.	-96*	-14%	-8%
COC(=O)C1CCN(C(=O)COC(=O)c2ccc(=O)n(Cc3ccccc3)n2)CC1	9%	-19%	17%	5	-11%	2%
COc1ccccc1N1CCN(C(=O)c2ccc3[nH]c4c(c3c2)CC(C)CC4)CC1 (stereo not drawn)	11µM*	?	?	19	-25%	-10%
Nc1ccc2nc(-c3ccccc3)sc2c1	?	3.2µM*	?	-32	-24%	-12%
COc1ccc(CNC(=O)[C@H](C)N2C(=O)N3CCc4c([nH]c5ccccc45)[C@@]3(C)C2=O)cc1OC	3.5µM*	.	.	?	-21%	-19%
Cc1ccc(NC(=S)NCCc2ccccc2)nc1	?	0%[46.1 µM]	-3%[46.1 µM]	-115*	-11%	-24%
Nc1ccc2ccc3cccc[n+]3c2c1	7.1µM*	-10%[46.1 µM]	-14%[46.1 µM]	-25	3%	18%
CCOC(=O)c1c(C)nc2c(c(SC)nn2-c2ccccc2)c1N	10µM*	6%	?	-30	.	-9%
CC1CN(S(=O)(=O)c2cccc(C(=O)Nc3ccccc3N3CCCC3)c2)CC(C)O1 (stereo not drawn)	32µM*	?	?	-32	-10%	-28%
CCCCNC(=S)NCc1ccc2[nH]c(C)cc2c1	?	?	9%	2	i	-2%
COc1ccc(-c2ccnc(-n3ncc(C(=O)NCc4ccon4)c3C3CC3)n2)cc1F	.	.	.	.	-15%	?
CCOc1ccccc1CNC(=O)CCCc1cn(C)c2ccccc12	0%[8.37 µM]	-16%	-5%	-21	-25%	-24%
CCOCCCn1c(SCc2nc3ccccc3s2)nc2ccccc2c1=O	11µM*	?	7.1µM*	-78*	i	-5%
CCn1cc(S(=O)(=O)N2CCCC2)cn1	-1%	7%[46.1 µM]	-10%[46.1 µM]	28	-13%	3%
CCCn1c(=O)c2ccccc2n2c(SCc3cc(=O)n4ccsc4n3)nnc12	.	.	2%	.	.	.
CCCCCCc1cc2cc(S(=O)(=O)c3ccc(F)cc3)c(=O)oc2cc1O	11%	-2%	1%	28	-9%	-8%
O=C(COc1ccccc1F)OCc1cc(=O)n2nc(C3CC3)sc2n1	.	-15%[46.1 µM]	.	1	1%	6%
